# Source: PubChem BioAssay
# The source made the active and inactive calls.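 How the source made its calls, unless noted: active means compound raises insulin release from rat beta cells at 5 mM glucose, no numeric limit stated; inactive means the rest.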
# Columns and labels:
# [1] = Wnt pathway potentiators raising nuclear beta-catenin – imaging, WNT3A-conditioned medium, mouse C2C12, NPC library, primary screen (AID 1117326; in the data active means nuclear beta-catenin stimulation mostly above about 4.2%, no sharp cut-off; inactive means mostly below about 10%); settings: stronger effect = higher value
# [2] = stimulators of insulin release from INS-1E, primary screen, cell-based, 5 mM glucose, NPC library (AID 1117329); settings: rat INS-1E insulin secretion, at 10 µM, stronger effect = higher value
# [3] = growth inhibition of GSK3B-pretreated HCT116 cells – cell-based, CellTiter-Glo, 0.2 to 20 µM (AID 1117336;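 active means compounds lowering colon cancer cell viability after pretreatment blocking the GSK3B kinase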); settings: HCT116 viability after GSK3B inhibitor, at 20 µM, stronger effect = higher value
# [4] = inhibition of endothelial tube formation, primary screen, imaging, VEGF stimulated, CD31 staining, tube area, NPC library (AID 1117340;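 active means compound that reduces growth-factor-driven endothelial tube area in a mixed cell culture, no cutoff stated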); settings: VEGF-stimulated ADSC/ECFC co-culture, at 10 µM, stronger effect = higher value
# [5] = GLP1 release stimulators, primary, NCI-H716, NPC library (AID 1117341;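 active means compound raises GLP1 secretion from the human gut endocrine cells, with no numeric limit stated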); settings: NCI-H716 cells, at 10 µM, stronger effect = higher value
# [6] = HCT116 colon cancer cell growth inhibition, primary screen, CellTiter-Glo luminescence, NPC library (AID 1117342;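 active means compounds that lower survival of HCT116 colon cancer cells in the luminescence readout, no numeric limit stated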); settings: at 20 µM (top of the series)
# [7] = reduced SW480 viability measured with CellTiter-Glo, NPC library, primary (AID 1117343;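 active means compounds that lower viability of the colon cancer cells in the luminescence readout, with no numeric limit stated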); settings: CellTiter-Glo luminescence; at 20 µM (top of the series) unless noted
# [8] = NPC library primary testing for decreased DLD-1 cell viability via CellTiter-Glo (AID 1117346;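 active means compounds that lower survival of DLD-1 colon cancer cells in the luminescence readout, no cutoff given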); settings: DLD-1 viability, CellTiter-Glo luminescence; at 20 µM (top of the series)
# [9] = target: NAD(+) hydrolase SARM1 (Homo sapiens) (UniProt Q6SZW1); test: blocking NAD cleavage by SARM1 SAM-TIR – cell lysate, NAD-Glo luminescence (AID 1508614;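 active means compound whose remaining NAD level is above about 45 nM, limit read from the data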); settings: SAM-TIR HEK293T lysate NADase, at 1 µM, stronger effect = higher value
# Sequence of NAD(+) hydrolase SARM1 (Homo sapiens) (Q6SZW1 whole entry, looked up): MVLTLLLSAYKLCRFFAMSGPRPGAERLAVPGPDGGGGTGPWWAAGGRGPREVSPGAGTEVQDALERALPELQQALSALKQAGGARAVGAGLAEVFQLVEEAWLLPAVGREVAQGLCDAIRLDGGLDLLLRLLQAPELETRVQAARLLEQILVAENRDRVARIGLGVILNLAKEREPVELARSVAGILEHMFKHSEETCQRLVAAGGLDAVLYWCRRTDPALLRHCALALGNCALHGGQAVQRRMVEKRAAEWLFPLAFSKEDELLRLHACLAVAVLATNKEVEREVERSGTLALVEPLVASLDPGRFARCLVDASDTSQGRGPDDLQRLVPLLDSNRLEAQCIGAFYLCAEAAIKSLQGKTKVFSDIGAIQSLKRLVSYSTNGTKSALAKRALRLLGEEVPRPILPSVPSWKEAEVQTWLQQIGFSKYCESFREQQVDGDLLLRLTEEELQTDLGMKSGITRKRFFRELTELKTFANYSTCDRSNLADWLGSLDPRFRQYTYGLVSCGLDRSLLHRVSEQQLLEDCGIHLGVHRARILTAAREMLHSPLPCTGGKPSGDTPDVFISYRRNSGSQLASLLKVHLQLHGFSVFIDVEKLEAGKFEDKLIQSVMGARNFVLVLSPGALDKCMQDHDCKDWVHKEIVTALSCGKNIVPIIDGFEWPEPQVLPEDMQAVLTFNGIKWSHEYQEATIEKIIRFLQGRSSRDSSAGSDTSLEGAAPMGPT
# [10] = compounds altering viability of human ES cells (AID 493140; call rule not given here;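 further: cells exposed to compounds for four days before counting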); settings: human embryonic stem cell survival screen; stronger effect = higher value
# [11] = MELAS cybrid and Rieske KO viability enhancers – cell-based, MELAS cybrids, Rieske KO mouse fibroblasts, CellTiter-Glo, primary screen (AID 1508586;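 active means mean z-score across replicates of 1.96 or higher in either the MELAS or the Rieske mutant cell line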;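 further: z relative to plate mean and SD of compound and empty wells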); settings: low glucose
# [12] = P. berghei load reduction in hepatocytes – cell-based, HepG2, luciferase luminescence, HepG2 viability, primary screen (AID 624349; in the data active means parasite load remaining mostly below about 12%, no sharp cut-off; inactive means mostly above about 10%;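 further: 100% = mean of DMSO negative control wells on the same plate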); settings: P. berghei liver stage in HepG2, luciferase luminescence, concentration not given here; parasite load remaining: stronger effect = lower value; viability: measured here: HepG2 viability without parasites
# [13] = blockers of cellular phospholipid synthesis – cell-based, LOPAC library, screen 4, primary screen (AID 1347384; call rule not given here); settings: animal cells, phospholipid biosynthesis inhibition screen; at 10 µM
# [14] = viability loss with induced miR-34 in A549 – imaging, A549 dox-inducible miR-34, nuclei and caspase counts, primary screen (AID 1347080;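 active means compounds whose cell count with miR-34 switched on is under 0.7 times the count with it off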); settings: A549 miR-34 inducible, Hoechst nuclei count, 48 h
# [15] = target: Mitogen-activated protein kinase 7 (Homo sapiens) (UniProt Q13164); test: Gal4-ERK5 driven luciferase induction – cell-based, HTS, primary screen (AID 1508626;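 active means luciferase signal above three times the same-plate solvent-only control wells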;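 further: luciferase driven by Gal4-ERK5 fusion binding five Gal4 sites before minimal TATA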); settings: HeLa Gal4-ERK5 transactivation, 18 h, at 5 µM, stronger effect = higher value
# Sequence of Mitogen-activated protein kinase 7 (Homo sapiens) (Q13164 whole entry, looked up, the tested form may be a part): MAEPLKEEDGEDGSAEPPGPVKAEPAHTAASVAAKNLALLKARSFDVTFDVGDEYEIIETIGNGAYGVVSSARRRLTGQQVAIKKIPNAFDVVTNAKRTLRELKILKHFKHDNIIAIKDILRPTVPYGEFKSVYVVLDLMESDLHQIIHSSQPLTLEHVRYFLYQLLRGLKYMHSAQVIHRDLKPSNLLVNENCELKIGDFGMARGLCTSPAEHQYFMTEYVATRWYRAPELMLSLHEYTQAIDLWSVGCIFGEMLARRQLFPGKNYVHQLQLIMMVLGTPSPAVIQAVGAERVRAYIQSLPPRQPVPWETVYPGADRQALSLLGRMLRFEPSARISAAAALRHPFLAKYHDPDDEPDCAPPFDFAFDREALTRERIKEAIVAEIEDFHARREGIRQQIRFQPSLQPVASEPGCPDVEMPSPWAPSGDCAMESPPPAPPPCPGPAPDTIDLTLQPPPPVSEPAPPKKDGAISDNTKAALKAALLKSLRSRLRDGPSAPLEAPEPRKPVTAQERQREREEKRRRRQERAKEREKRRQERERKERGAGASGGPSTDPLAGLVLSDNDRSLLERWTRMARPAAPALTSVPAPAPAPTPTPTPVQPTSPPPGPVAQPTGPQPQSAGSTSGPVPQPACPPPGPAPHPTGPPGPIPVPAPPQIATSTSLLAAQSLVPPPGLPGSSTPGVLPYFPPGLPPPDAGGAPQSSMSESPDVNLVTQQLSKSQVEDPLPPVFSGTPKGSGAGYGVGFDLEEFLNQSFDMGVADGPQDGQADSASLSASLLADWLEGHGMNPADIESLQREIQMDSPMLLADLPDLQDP
# [16] = MELAS cybrid survival, CellTiter-Glo 48 h, stronger effect = higher value
# [17] = Rieske KO mouse fibroblast survival, CellTiter-Glo 72 h
compound,measurement,setting,value
O=C(O)CCCCC(=O)O,nuclear beta-catenin stimulation,[1]; at 10 µM,0.3% (inactive)
same,nuclear beta-catenin stimulation,"[1]; stimulation, at 2 µM",-0.9%
same,insulin secretion stimulation,[2],-0.6% (inactive)
same,viability decrease,[3],-6.5% (inactive)
same,tube area decrease,[4],-7.7% (inactive)
same,GLP1 secretion stimulation,[5],1.4% (inactive)
same,inhibition of viability,[6],-4.8% (inactive)
same,viability decrease (inhibition),[7],25% (inactive)
same,viability decrease (inhibition),[8],11.8% (inactive)
same,remaining NAD,[9],10 nM (inactive)
O=C(OCCOCCO)c1ccccc1Nc1cccc(C(F)(F)F)c1,survival,[10],2.08 (inactive)
same,nuclear beta-catenin stimulation,[1]; at 10 µM,-1.7% (inactive)
same,nuclear beta-catenin stimulation,"[1]; stimulation, at 2 µM",-0.5%
same,insulin secretion stimulation,[2],0.3% (inactive)
same,viability decrease,[3],79.4% (active)
same,tube area decrease,[4],13.5% (inactive)
same,GLP1 secretion stimulation,[5],-1.6% (inactive)
same,inhibition of viability,[6],81.8% (active)
same,viability decrease (inhibition),[7],54.2% (active)
same,viability decrease (inhibition),[8],45.7% (inactive)
same,z-score,[11]; [16],0.681 (inactive)
same,z-score,[11]; [17],0.111
O=P(O)(O)C(Cl)(Cl)P(=O)(O)O,parasite load remaining,[12],33.9% (inactive)
same,viability,[12],100%
same,nuclear beta-catenin stimulation,[1]; at 10 µM,1% (inactive)
same,nuclear beta-catenin stimulation,"[1]; stimulation, at 2 µM",0.9%
same,insulin secretion stimulation,[2],5.1% (inactive)
same,viability decrease,[3],-1.2% (inactive)
same,tube area decrease,[4],26.4% (inactive)
same,GLP1 secretion stimulation,[5],-4.3% (inactive)
same,inhibition of viability,[6],11.1% (inactive)
same,viability decrease (inhibition),[7],26.6% (inactive)
same,viability decrease (inhibition),[8],-2.9% (inactive)
same,outcome,[13],inactive
same,z-score,[11]; [16],0.218 (inactive)
same,z-score,[11]; [17],-0.285
CCOCCn1c(N2CCCN(C)CC2)nc2ccccc21,nuclear beta-catenin stimulation,[1]; at 10 µM,-1.8% (inactive)
same,nuclear beta-catenin stimulation,"[1]; stimulation, at 2 µM",1%
same,insulin secretion stimulation,[2],4.3% (inactive)
same,viability decrease,[3],-10.6% (inactive)
same,tube area decrease,[4],3.4% (inactive)
same,GLP1 secretion stimulation,[5],-2.3% (inactive)
same,inhibition of viability,[6],8.5% (inactive)
same,viability decrease (inhibition),[7],6% (inactive)
same,viability decrease (inhibition),[8],-4.3% (inactive)
same,z-score,[11]; [16],0.35 (inactive)
same,z-score,[11]; [17],-0.184
N#Cc1cc(NC(=O)C(=O)O)c(Cl)c(NC(=O)C(=O)O)c1,nuclear beta-catenin stimulation,[1]; at 10 µM,3.5% (inactive)
same,nuclear beta-catenin stimulation,"[1]; stimulation, at 2 µM",1.2%
same,insulin secretion stimulation,[2],2.2% (inactive)
same,viability decrease,[3],-38.9% (inactive)
same,tube area decrease,[4],-0.9% (inactive)
same,GLP1 secretion stimulation,[5],-0.9% (inactive)
same,inhibition of viability,[6],-4.9% (inactive)
same,viability decrease (inhibition),[7],25.7% (inactive)
same,viability decrease (inhibition),[8],-16.9% (inactive)
same,z-score,[11]; [16],-0.414 (inactive)
same,z-score,[11]; [17],-0.697
NC(=O)N[C@@H](CCC(=O)O)C(=O)O,nuclear beta-catenin stimulation,[1]; at 10 µM,-0.1% (inactive)
same,nuclear beta-catenin stimulation,"[1]; stimulation, at 2 µM",-1%
same,insulin secretion stimulation,[2],0.3% (inactive)
same,viability decrease,[3],11.1% (inactive)
same,tube area decrease,[4],-22.3% (inactive)
same,GLP1 secretion stimulation,[5],-2.5% (inactive)
same,inhibition of viability,[6],4.1% (inactive)
same,viability decrease (inhibition),[7],-6.5% (inactive)
same,viability decrease (inhibition),[8],1% (inactive)
same,remaining NAD,[9],10 nM (inactive)
Nc1c[n+](N2CCOCC2)no1,nuclear beta-catenin stimulation,[1]; at 10 µM,0.4% (inactive)
same,nuclear beta-catenin stimulation,"[1]; stimulation, at 2 µM",-0.3%
same,insulin secretion stimulation,[2],-1.7% (inactive)
same,viability decrease,[3],15.5% (inactive)
same,tube area decrease,[4],-10.8% (inactive)
same,GLP1 secretion stimulation,[5],-2.6% (inactive)
same,inhibition of viability,[6],-13.8% (inactive)
same,viability decrease (inhibition),[7],66.6% (active)
same,viability decrease (inhibition),[8],20.6% (inactive)
same,outcome,[13],inactive
CN(C)CCOC1=Cc2ccccc2Sc2ccc(Cl)cc21,nuclear beta-catenin stimulation,[1]; at 10 µM,31.6% (inactive)
same,nuclear beta-catenin stimulation,"[1]; stimulation, at 2 µM",-1%
same,insulin secretion stimulation,[2],14.5% (inactive)
same,viability decrease,[3],99.3% (active)
same,tube area decrease,[4],89.3% (active)
same,GLP1 secretion stimulation,[5],-2.6% (inactive)
same,inhibition of viability,[6],99% (active)
same,viability decrease (inhibition),[7],102% (active)
same,viability decrease (inhibition),[8],97.6% (active)
same,z-score,[11]; [16],0.153 (inactive)
same,z-score,[11]; [17],0.114
C=CC(C)(O)CCC=C(C)CCC=C(C)C (stereo not drawn),nuclear beta-catenin stimulation,[1]; at 10 µM,2.7% (inactive)
same,nuclear beta-catenin stimulation,"[1]; stimulation, at 2 µM",-0.9%
same,insulin secretion stimulation,[2],-0.2% (inactive)
same,GLP1 secretion stimulation,[5],9.7% (inactive)
Cc1c(C)n(CCN(C)C)c2ccc(C(=O)OCCN(C)C)cc12,nuclear beta-catenin stimulation,[1]; at 10 µM,1.1% (inactive)
same,nuclear beta-catenin stimulation,"[1]; stimulation, at 2 µM",14.1%
same,insulin secretion stimulation,[2],0.4% (inactive)
same,viability decrease,[3],41.2% (inactive)
same,inhibition of viability,[6],27.7% (inactive)
same,viability decrease (inhibition),[7],71.7% (active)
same,viability decrease (inhibition),[8],0.9% (inactive)
CCN(CC)C(=O)c1cccnc1,nuclear beta-catenin stimulation,[1]; at 10 µM,2.1% (inactive)
same,nuclear beta-catenin stimulation,"[1]; stimulation, at 2 µM",-1%
same,insulin secretion stimulation,[2],1.2% (inactive)
same,viability decrease,[3],6.1% (inactive)
same,GLP1 secretion stimulation,[5],1.6% (inactive)
same,inhibition of viability,[6],14.5% (inactive)
same,viability decrease (inhibition),[7],-1.1% (inactive)
same,viability decrease (inhibition),[8],6.2% (inactive)
same,fold change,"[14]; stronger effect = lower value, cell number ratio, induced over uninduced",0.953 (inactive)
same,fold change,[14]; measured here: relative caspase fold change +Dox/-Dox,0.829
same,cell count,"[14]; measured here: total cells with miR-34 induction, stronger effect = lower value",8700
same,cell count,[14]; measured here: total cells without miR-34 induction,9130
same,remaining NAD,[9],10 nM (inactive)
CC[C@H](C)[C@H](N)C(=O)O,nuclear beta-catenin stimulation,[1]; at 10 µM,2.1% (inactive)
same,nuclear beta-catenin stimulation,"[1]; stimulation, at 2 µM",4.3%
same,insulin secretion stimulation,[2],-0.7% (inactive)
same,viability decrease,[3],-17.5% (inactive)
same,tube area decrease,[4],27% (inactive)
same,GLP1 secretion stimulation,[5],-0.4% (inactive)
same,inhibition of viability,[6],-13.2% (inactive)
same,viability decrease (inhibition),[7],0.9% (inactive)
same,viability decrease (inhibition),[8],-7.9% (inactive)
same,remaining NAD,[9],10 nM (inactive)
N[C@H]1C(O)O[C@H](CO)[C@@H](O)[C@@H]1O (stereo partly drawn),nuclear beta-catenin stimulation,[1]; at 10 µM,-1% (inactive)
same,nuclear beta-catenin stimulation,"[1]; stimulation, at 2 µM",1.7%
same,insulin secretion stimulation,[2],1.4% (inactive)
same,viability decrease,[3],7.5% (inactive)
same,tube area decrease,[4],-12.1% (inactive)
same,GLP1 secretion stimulation,[5],-0.8% (inactive)
same,inhibition of viability,[6],-4.93% (inactive)
same,viability decrease (inhibition),[7],-42% (inactive)
same,viability decrease (inhibition),[8],-2.3% (inactive)
same,luciferase signal,[15],84 AU (inactive)
